# From PubChem BioAssay (NCATS)
# Inconclusive results are not listed. The source made the active and inactive calls. Calls come from the whole dose curve; as a rule, active = well fitted activation curve with a large enough effect; inconclusive = small, poorly fitted or top-dose-only effect; inactive = no such curve, though single readings can be large or run the other way.
# Target: Arylsulfatase A (Homo sapiens) (UniProt P15289)
# Assay: qHTS screen for enhancers of Arylsulfatase A (ASA1): LOPAC Validation Assay (AID 720538)
# Conditions: ASA enzyme activity, LOPAC qHTS enhancer assay; series mostly up to 57.5 µM
# Source text: Lysosomal storage diseases (LSDs) are caused by genetic mutations in genes encoding proteins important for normal lysosomal function. In affected patients, symptoms are usually not manifested unless the mutations result in more than 90% reduction of enzymatic activity of a specific lysosomal enzyme. […] Small molecules could function as enzyme enhancement agents by binding to and stabilizing mutant misfolded proteins in the endoplasmic reticulum (ER), allowing them to evade the ER associated degradation (ERAD), and eventually reach the lysosome. Moreover, small molecules is hypothesized to be able to enhance the residual activity of deficient lysosomal enzyme by either interacting directly with the mutant enzyme or indirectly by acting in different cellular pathways; resulting to increased levels of the mutant and partially functional protein in the lysosomal compartment.
# A cell based assay in 1536 well plate format was developed to evaluate activity of the lysosomal sulfatase ASA1 enzyme. ASA1 is deficient in metachromatic leukodystrophy (MLD), an LSD characterized by progressive neurodegeneration for which specific treatment is not available. Compounds that are active may therefore have some therapeutic application for this disease. This assay was used to validate the ASA1 qHTS using the Sigma LOPAC library. In this assay increase in signal = enhanced ASA1 activity. Activation is the desired outcome for this assay.
# NIH Chemical Genomics Center [NCGC]
# NIH Molecular Libraries Probe Centers Network [MLPCN]
# Assay Submitter (PI): Gustavo Maegawa, Johns Hopkins University School of Medicine
# [2] Gieselmann V, et al. Acta Paediatr Suppl. 2008; 97: 15-21
# Four microliter (~8,000 cells/well) of SV40-transformed skin fibroblasts from an MLD patient (ASA-I179S) were seeded into a 1,536 solid white plate. Cells were left to adhere for 6 hrs, followed by addition of 23 nL of compounds. Cells were incubated with compounds for 48h at 37 degree C and 5% CO2. Four microliter of 1 mM pNCS substrate/lysis buffer (0.5mM pNCS final concentration) was added and incubated for 14h at room temperature. To stop the reaction, […] of 5 N of NaOH (1N NaOH final concentration) was then added and fluorescence was measured using the ViewLux plate reader (Ex=525 nm; Em=598 nm).
# Chain of Arylsulfatase A (Homo sapiens) (P15289 whole entry, looked up): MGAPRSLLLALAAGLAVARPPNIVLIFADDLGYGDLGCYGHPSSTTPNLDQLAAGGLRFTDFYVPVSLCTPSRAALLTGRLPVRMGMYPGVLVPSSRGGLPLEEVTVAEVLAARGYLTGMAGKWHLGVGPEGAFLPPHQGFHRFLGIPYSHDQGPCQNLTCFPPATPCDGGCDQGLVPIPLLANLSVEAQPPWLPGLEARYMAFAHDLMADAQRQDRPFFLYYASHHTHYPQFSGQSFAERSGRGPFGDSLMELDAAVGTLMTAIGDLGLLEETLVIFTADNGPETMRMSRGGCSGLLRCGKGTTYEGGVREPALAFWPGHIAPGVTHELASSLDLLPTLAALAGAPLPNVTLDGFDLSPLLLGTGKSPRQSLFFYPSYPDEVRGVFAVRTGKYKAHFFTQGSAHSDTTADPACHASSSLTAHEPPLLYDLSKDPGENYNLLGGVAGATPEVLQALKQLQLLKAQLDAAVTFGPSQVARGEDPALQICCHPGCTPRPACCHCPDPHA
row,Compound,outcome
1,CNCCc1c[nH]c2ccc(O)cc12,inactive
2,CCCN1CCO[C@@H]2c3cc(O)ccc3OC[C@H]21,inactive
3,O=C(Cc1ccc(Cl)c(Cl)c1)N1CCCCC1CN1CCCC1 (stereo not given),inactive
4,NC(=NCCC[C@H](N)C(=O)O)N[N+](=O)[O-],inactive
5,S=C(NC1CCCCC1)N1CCC(c2cnc[nH]2)CC1,inactive
6,Clc1cnc(Oc2ccc(Oc3ncc(Cl)cc3Cl)cc2)c(Cl)c1,inactive
7,COC(=O)[C@@H](N)CCCN=C(N)N[N+](=O)[O-],inactive
8,C[C@]12N[C@H](Cc3ccccc31)c1ccccc12,inactive
9,NC(CCP(=O)(O)O)C(=O)O (stereo not given),inactive
10,NC(CP(=O)(O)O)C(=O)O (stereo not given),inactive
11,NC1CCc2cc(O)c(O)cc2C1 (stereo not given),inactive
12,CC(C)NC(C)Cc1ccc(I)cc1 (stereo not given),inactive; inhibitor; fitted 0.3013 uM
13,CC(=O)[C@H]1CCC2C3CC[C@H]4C[C@H](O)CC[C@]4(C)C3CC[C@@]21C (stereo not given in full),inactive
14,CC(C)Oc1cccnc1N(C)C1CCN(Cc2ccccc2)CC1,inactive
15,NCCc1c[nH]c2ccc(O)cc12,inactive; inhibitor; fitted 4.2562 uM
16,CS(=N)(=O)CC[C@H](N)C(=O)O (stereo not given in full),inactive
17,NC1CC1c1ccccc1 (stereo not given),inactive
18,C/C=C(/C)C(=O)O[C@H]1C(C)=C2[C@H]([C@@H]1OC(=O)CCCCCCC)[C@@](C)(OC(C)=O)C[C@H](OC(=O)CCC)[C@@]1(O)[C@H]2OC(=O)[C@@]1(C)O,inactive
19,COc1ccc2c(c[n+](C)c3c4cc5c(cc4ccc23)OCO5)c1OC,inactive
20,O=C(O)CC[N+](=O)[O-],inactive

row,Compound,outcome
1,CC1=NN=C(c2ccc(N)cc2)c2cc3c(cc2C1)OCO3,inactive
2,CC(=O)NCCc1c[nH]c2ccccc12,inactive
3,O=C(N[C@H]1CN2CCC1CC2)c1ccc(Cl)cc1,inactive
4,CN1C2CCC1CC(OC(=O)c1cc(Cl)cc(Cl)c1)C2 (stereo not given),inactive
5,C#CCOC(=O)C1=CCCN(C)C1,inactive
6,O=C(O)[C@@H]1CCN1,inactive
7,Cn1cnc(CCN)c1,inactive
8,C[C@]12CCC3C(CC[C@H]4C[C@H](O)CC[C@]34C)C1CC[C@@H]2C(=O)CO (stereo not given in full),inactive; inhibitor; fitted 2.3934 uM
9,O=C1CCCN1CC#CCN1CCCC1,inactive
10,CCCN(CCC)C1CCc2ccc(O)cc2C1 (stereo not given),inactive; inhibitor; fitted 0.0338 uM
11,Cc1nccc2c1[nH]c1ccccc12,inactive
12,NC(N)=NOCCC(N)C(=O)O (stereo not given),inactive; inhibitor; fitted 2.3934 uM
13,Oc1ccc2c3c1O[C@H]1c4[nH]c5c(c4C[C@@]4(O)[C@@H](C2)N(CC2CC2)CC[C@]314)C[C@@]1(O)[C@H]2Cc3ccc(O)c4c3[C@@]1(CCN2CC1CC1)[C@H]5O4,inactive
14,CC[C@@]1(O)C(=O)OCc2c1cc1n(c2=O)Cc2cc3ccccc3nc2-1,inactive
15,C[N+]1(C)C2CC(OC(=O)[C@H](CO)c3ccccc3)CC1C1OC12 (stereo not given in full),inactive
16,CCCCc1ccc(C(=O)O)nc1,inactive
17,CC[C@@H](C(N)=O)N1CCCC1=O,inactive
18,CCCN(CCC)[C@@H]1CCc2ccc(O)cc2C1,inactive
19,C[N+]1(C)C2CCC1CC(OC(=O)C(CO)c1ccccc1)C2 (stereo not given),inactive
20,COc1cc(C(O)CN)ccc1O (stereo not given),inactive
